# ± gives the standard deviation of the averaged measurements. Over roughly 25,000 sequences, “ln(normalized median fluorescence intensity)” has its median near 7.9; the highest 2% begin near 11. What follows is part of a selection rich in the highest values, with near analogues and random picks from the rest.
# Test system: PfAP2-I AP2 domain 3 (GST-tagged)
# Assay: gcPBM binding intensity (ln(normalized median fluorescence intensity)); higher = stronger DNA binding
# Summary of the method: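 GST-tagged P. falciparum DNA-binding domains produced in E. coli were incubated for 1 h on an Agilent 4 × 180k array of primer-extended double-stranded 36-bp intergenic genomic probes with negative controls. Binding intensity is the highest Masliner-normalised natural-log median intensity across replicate spots of either probe orientation, with bound protein detected by Alexa488 anti-GST antibody at 488 nm.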
row,Sequence,gcPBM binding intensity (ln)
1,TTTTCATTTGTGACAGTGCAAAATGTTATATTAAAA [GTGCAC_site9647],9.99 ± 0.3
2,GTATTTAGATGATTAACACACATATGTGTATTAATA [CACACA_site6733],7.92 ± 0.41
3,TAAAGGAAATAAAAAACATGCAAATATGAAATATAT [TGCATGCA_site745],7.61 ± 1.1
4,CATTATGTACAAAAAGTGCAATATATATTAACACTG,11 ± 0.43
5,TTTCTTTTTAAATAGGTGCATATTTTTATAAATATA,9.95 ± 0.42
6,AAAATCTAATATAATGCACACATAAAAAAAAATCAA [CACACA_site9211],10.9 ± 0.59
7,AGACAAAATGTTTGAAGTACTTTTTATCAAATTAAA [XGTACX_site8885],7.66 ± 0.2
8,AAAAAAAAAAAAAATTGTACATTAAATTAAAAGAAA [XGTACX_site8708],7.88 ± 0.28
9,ACTAAACGAATAAATTGTACAAAGAAATATATTCAT [XGTACX_site6766],7.83 ± 0.54
10,TATTGTATATAATAAACACACAATATTAAAAATATA [CACACA_site1057],7.4 ± 0.52
11,CATTATTATGATAGTTGTACAATTTTTATAAAAAAT [XGTACX_site4411],7.93 ± 0.35
12,ATTATTTTATAATTCACACATAAATAAAAAAAAAAT [CACACA_site5290],7.76 ± 0.32
13,TTGCATATTTCTAATTGTACATTATTTTATTTTATA [XGTACX_site8451],7.75 ± 0.54
14,ATATAATATTTATATGCACACTTTTCTATATATAAG [CACACA_site6100],9.77 ± 0.15
15,ACAATGTCATTTGCTAGTACGCATATTGGTTGTAAA [XGTACX_site8924],7.76 ± 0.24
16,CGAATAAATATATGTAGTACATGTTGTAGATAATTT [XGTACX_site1218],8.01 ± 0.48
17,ATATATATATCAACAACACACGATTAACTAAAAAAA [CACACA_site302],8.8 ± 0.19
18,ATGTGATAGAAGTACACACACATATGTATTTATAAT [CACACA_site5075],7.84 ± 0.59
19,TATGTTTGTGTATATATTTATTTTTATGTAATTATA [GTGCAC_negctrl_site219],7.75 ± 0.45
20,AATATTGTTCACAAGGTGCTTTTTATTCATACTAAT,8.86 ± 0.18
21,TTTTTTTTTTTTTTGTGTACTAATATTATAAATTTT [XGTACX_site4405],8.14 ± 0.3
22,ACATATTTCCAATAATGTACATACAAAATAAGAATG [XGTACX_site2659],7.82 ± 0.58
23,TTATAATATGGATACACACACATATATAAATATATA [CACACA_site5314],7.68 ± 0.38
24,ATTAAAACACAATATTCACACATGTATATTATATAT [CACACA_site5191],7.72 ± 0.51

row,Sequence,gcPBM binding intensity (ln)
1,TTACGCTGCTATATAGTGCACATAATATATGACCTG,11 ± 0.24
2,GGGAAACGATTTAATACACACACGTATTATATATAT [CACACA_site1160],8.48 ± 0.59
3,TAAATTATAACGTGCACACATATTTAAAATGAAATG [CACACA_site2820],11.3 ± 0.23
4,TTGTTCTTTTGAAAGGTGCAAAAGAAAAATAATTAA,11.1 ± 0.54
5,AAATATAATAATACATTGCACATATATTATATATAT [TGCATGCA_negctrl_site611],8.53 ± 0.64
6,TGGTTTATTTATTAAGTGCATAAATGCAATATATAT,10.6 ± 0.44
7,AAAAAAAAAAGAAACACACACATATAGATTTATAAC [CACACA_site6927],7.69 ± 0.69
8,AAGGCATGACTATCTGCACACATAAAAATAAGAAAT [CACACA_site8180],8.62 ± 0.39
9,CTGTACACTTAAACGGTGCAAAAAGAAAAAAAAGAA,11 ± 0.38
10,TATGTACACCCATATACACACCTCTATAATATATAT [CACACA_site4563],8.38 ± 0.18
11,GTGTGCAAAAATTGTTGTACATTATATATAAAAAAA [XGTACX_site3246],9.41 ± 0.34
12,AAATAATACATTCGTACTACACATATATATTAAATA [XGTACX_site7806],7.84 ± 0.41
13,ATATATATATAGTACGCACACATAGTTGTACATTAA [CACACA_site2787],9.21 ± 0.13
14,ATTTATATTACCCTTGCATGTAGGTGCAATTTTTTT [TGCATGCA_site757],10.64 ± 0.085
15,ATAATCAACATTAGGTGTACAAAATATGTATGTTTT [XGTACX_site6696],8 ± 0.59
16,CCTACAATTCGTAATACACACACATATATATATATA [CACACA_site9251],9.29 ± 0.25
17,TTTATAAAGGGAAAGGTGCAAAAGGTGAAAGTTTTA,10.9 ± 0.44
18,ATAATTACATAGATTGGTACACATTTTTGATTGTAT [XGTACX_site3802],7.71 ± 0.44
19,ATGGTGCAACATTATGCACACCGTTAAATAACTAAT [CACACA_site9280],11.5 ± 0.7
20,ATAATTATTAATATAGTGCATTGGCATAATAATATA [GTGCAC_site9810],9.89 ± 0.2
21,TAAATATTTTTAGATGCATGCAATAATTACCCAAAG [TGCATGCA_site636],8.15 ± 0.78
22,TTTTTTTTTTATTGTACATGCAAAAAATTCCACACA [TGCATGCA_site279],8.31 ± 0.32
23,AGTAGGCATATTGGTTGTACAAAAAAATTATGCACC [XGTACX_site8925],11.2 ± 0.61
24,TATCAAAATAAATGCACACAAATTGCACATATCTAT [CACACA_site1097],10.3 ± 0.11

row,Sequence,gcPBM binding intensity (ln)
1,TACTGCCTTCCATACCCACACACTTCCCATATATTT [CACACA_site2705],8.44 ± 0.69
2,TATATTATATATATACTGCACTGTTTTACAAAATTA,10.8 ± 0.57
3,AACATACATAAACACACACACACACCCACAGAGACA [CACACA_site4430],8.32 ± 0.22
4,AAAATCTAATATAATGCACACATAAAAAAAAAATCA [CACACA_site8871],11 ± 0.68
5,AATTTTTTTCTCCAAGTGCATTAGAACATTAACGTA [GTGCAC_site9413],10.9 ± 0.53
6,ATCCTCTTTACAATATGTACATAAATATATATTTAT [XGTACX_site8001],8.47 ± 0.43
7,AATTTTTTTTTTTTTTTTTTTTATATATGTGTGTGT [XGTACX_negctrl_site129],7.59 ± 0.28
8,ACAAAACGAACATACGCATGTGTGTACATTAATATA [TGCATGCA_site922],8.14 ± 0.099
9,TATAACATTTTTTTCAAAATAGCTTTAGAAATAAAG [CACACA_negctrl_site718],7.37 ± 0.54
10,TTTTTTTTTTTTTTCTGTACTTAAAAAGGGGGAGAA [XGTACX_site3799],8.79 ± 0.7
11,TTTCTTCGAAATAGAACACTTGTGCAAAATAAGCAA [XGTACX_negctrl_site361],9.9 ± 0.23
12,ATTAAAATTTAAAATACACACACATATATATAATAT [CACACA_site8612],7.91 ± 0.42
13,TATTATGACTTAAGTTGTACTGTTGAAAGAAGAAAA [XGTACX_site2985],7.88 ± 0.53
14,AATATATAATATATATGTACTTATATATAAAAGATA [XGTACX_site7635],7.8 ± 0.21
15,ATATATTTGATAAGAGTGCACAAATACATACATACA [GTGCAC_site9704],10.94 ± 0.071
16,AAAATTAAAAATAACACACACATATATATATTTATA [CACACA_site2776],7.66 ± 0.34
17,ATATATATTTTTTAAACACACACATAAATATTTGTG [CACACA_site8936],7.97 ± 0.38
18,TAATATAATATATAGGTGCAATATTAACAAAAATTT,11 ± 0.44
19,ATATATATATATATAGTGCAAATATCTTCTTTATAA,10.4 ± 0.26
20,ATACGTATATAATATACATGCATATATAGCACATAC [TGCATGCA_site376],9.11 ± 0.66
21,AAACAAAAAATATATACACACTAAACATAAAAAAAA [CACACA_site4185],7.81 ± 0.65
22,TATATATATATATATGTGCACATTTATTGCCTTTGC,9.76
23,TTTTTTTTTAATTATGCATGTAAATTATATATTATA [TGCATGCA_site335],8.55 ± 1.1
24,TACAATCTAAAATACACACGCACACCGAAAAAAAAA [CACACA_site3520],8.13 ± 0.37

row,Sequence,gcPBM binding intensity (ln)
1,TGAACATATTAAAATTGTACATATGCACAATATGTA [XGTACX_site6801],8.53 ± 0.29
2,TGAATAAATAAACACACACACATATATATATCTGTA [CACACA_site4184],7.59 ± 0.4
3,AATATAAAATAATGCACACATAAACAAAAAATCAAA [CACACA_site1371],10.9 ± 0.88
4,AAATGTGCATTATGTTGTACAGTCGAAATTTTTTTT [XGTACX_site3812],11.1 ± 0.62
5,TATATATATATATATGTGCACATATTTATATGTTTT,9.85 ± 0.22
6,TATAAATACTAAAAAAGTACAAAATTTCATAAAAAA [XGTACX_site2709],7.82 ± 0.59
7,ATCAACATTACATTTAGTACACATATATTTCTATGT [XGTACX_site4436],8.16 ± 0.36
8,AAGAAGAGTTATTGTAGTACATTTTTAAATGTAATA [XGTACX_site7664],7.73 ± 0.34
9,ATATATATATATTTCGTGCACTGATAATATTATTTT,11.2 ± 0.35
10,AAAATAAACTATAGTACACACTTATTATTATGAAAT [CACACA_site5488],7.92 ± 0.3
11,AATATAAACCCAAACACACACATATATATATATATA [CACACA_site268],9.4 ± 0.37
12,TTAAAAGTTATGGATACACACATATAAATATAGATT [CACACA_site7175],7.57 ± 0.42
13,TTTTTATTTTCATATGTGCACTTATATATATATATA,10.82 ± 0.099
14,ATGCTTATTATTTATTGTACTGAATAAATATATCTG [XGTACX_site4483],7.79 ± 0.46
15,TTAATTTATTTATGCACACATATATAATTACCCATA [CACACA_site682],10.2 ± 0.67
16,TATAAATTAAAATCAGTGCATATTTTGAAAAACCTC,9.19 ± 0.41
17,AATGAATATAGTACTGAATGTAATTTAAGGTTTTCC [CACACA_negctrl_site1548],7.53 ± 0.68
18,AATAATATATATTACACACGCATCGTTCATTTATTT [CACACA_site2391],7.87 ± 0.92
19,AATATAATATAATGCACACATAAAACAAAAAAAAAA [CACACA_site3012],11 ± 0.86
20,CCTATCCAGACATATACACACATATCTATTTATATA [CACACA_site5001],8.01 ± 0.57
21,AAATATTATTGACGATGTACTTCTATTCATAAGTAT [XGTACX_site3964],7.55 ± 0.5
